LAP4-GFP MLPCN: modulators of TOR pathway LAP4-GFP in S. cerevisiae; S. cerevisiae LAP4-GFP multiplex, flow cytometry GFP, 3 h; median GFP as percent of DMSO wells; GFP response vs DMSO, % at 10 µM; 320,000 tested, 0.34% active;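 active = GFP response vs DMSO above a set limit, about the screen mean plus 3 SD, cut at about 150% in these data; inconclusive = under 70 cell events counted for the yeast strain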
MEP2-GFP yeast: alters MEP2-GFP fluorescence in TOR pathway yeast screen; 330,000 tested, 0.51% active; GFP response vs DMSO, % at 10 µM; S. cerevisiae MEP2-GFP strain, flow cytometry GFP, 3 h; 100% = DMSO control level; AID 2016;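 active = GFP response versus DMSO above a set limit, roughly screen mean plus 3 SD, cut at about 180% in these data; inconclusive = fewer than 70 cells counted for a yeast strain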;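 also: median GFP fluorescence of the barcode-gated MEP2-GFP cells per well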
RPL19A TOR yeast: yeast TOR pathway RPL19A-GFP modulation. percent response vs DMSO, % at 10 µM. 330,000 tested, 0.3% active. S. cerevisiae RPL19A-GFP strain, flow cytometry, 3 h; stronger effect = lower value;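 active = percent response vs DMSO below 50%; inconclusive = fewer than 70 events counted for the yeast strain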;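 also: median channel GFP fluorescence of the barcoded RPL19A-GFP strain; ratio of sample median GFP to plate DMSO average so 100% = DMSO; lower means less RPL19A-GFP as with rapamycin TOR inhibition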
AGP1-GFP MLPCN: modulators of TOR pathway AGP1-GFP in S. cerevisiae; GFP response vs DMSO, % at 10 µM; S. cerevisiae AGP1-GFP multiplex flow cytometry, 3 h; GFP as percent of DMSO wells; AID 2066; 320,000 tested, 0.02% active;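 active = GFP response relative to DMSO above a set limit, near screen average plus 3 SD, cut at about 150% in these data; inconclusive = fewer than 70 cells counted for the yeast strain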;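 also: median GFP channel fluorescence of the gated AGP1 strain per well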
CIT2 TOR yeast: alters CIT2-GFP fluorescence in TOR pathway yeast screen | S. cerevisiae CIT2-GFP strain, flow cytometry, 3 h; 100 means same as DMSO wells | GFP response vs DMSO, % at 10 µM | 320,000 tested, 0.065% active;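 active = GFP response relative to DMSO above a set limit, near the screen mean plus 3 SD, cut at about 150% in these data; inconclusive = Fewer than 70 cells measured for a yeast strain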;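 also: ratio of well median GFP fluorescence to mean of DMSO wells on the plate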
Active calls of the source: *; [ ] = remark or other dose. In the library only some 0.93% were active in any assay of this set; here they are far more common.

What do the screens show for `COC(=O)c1cccc(C23CC4(C2)[C@H](CN(Cc2ccc(C(F)(F)F)cc2)[C@@H]4c2ccccc2)C3c2ccc(C(F)(F)F)cc2)c1` (some centres undefined)?
LAP4-GFP MLPCN: 122; MEP2-GFP yeast: 89; RPL19A TOR yeast: 90; AGP1-GFP MLPCN: 71; CIT2 TOR yeast: 63

Results for COc1cccc(S(=O)(=O)NCc2ccc(C(=O)NCC3CCCO3)cc2)c1 (centres undefined) ?
LAP4-GFP MLPCN: 97; MEP2-GFP yeast: 190*[may fluoresce violet]; RPL19A TOR yeast: 65; AGP1-GFP MLPCN: 24; CIT2 TOR yeast: inconclusive

What do the screens show for `O=C(OC1CCOC1=O)c1ccc(S(=O)(=O)N2CCCCCC2)cc1` (centres undefined)?
LAP4-GFP MLPCN: 74; MEP2-GFP yeast: 178*[may fluoresce violet]; RPL19A TOR yeast: 63; AGP1-GFP MLPCN: inconclusive; CIT2 TOR yeast: inconclusive

What do the screens show for `CCOc1cccc(CN2CCN(CCCc3ccccc3)C(CCO)C2)c1O` (centres undefined)?
LAP4-GFP MLPCN: 89; MEP2-GFP yeast: 514*[may fluoresce violet]; RPL19A TOR yeast: 46*[may fluoresce violet]; AGP1-GFP MLPCN: 26; CIT2 TOR yeast: inconclusive

What do the screens show for `CCOC(=O)C1(C/C(C)=N/NC(N)=O)CC(C)(C)OC1=O` (centres undefined)?
LAP4-GFP MLPCN: 91; MEP2-GFP yeast: 176*[may fluoresce violet]; RPL19A TOR yeast: 43*[may fluoresce violet]; AGP1-GFP MLPCN: 16; CIT2 TOR yeast: inconclusive

How did O=C(CSCc1ccccc1)N=Nc1c(O)[nH]c2ccccc12 do in these assays?
LAP4-GFP MLPCN: 90; MEP2-GFP yeast: 100; RPL19A TOR yeast: 101; AGP1-GFP MLPCN: 98; CIT2 TOR yeast: 98

What do the screens show for `Cc1cc(C)n2nnnc2n1`?
LAP4-GFP MLPCN: 100; MEP2-GFP yeast: 110; RPL19A TOR yeast: 104; AGP1-GFP MLPCN: 113; CIT2 TOR yeast: 106

Results for Cc1nc(C)c(C(=O)N(c2ccc(F)cc2)C(C(=O)NCC2CCCO2)c2ccccc2)s1 (centres undefined) ?
LAP4-GFP MLPCN: 98; MEP2-GFP yeast: 101; RPL19A TOR yeast: 101; AGP1-GFP MLPCN: 97; CIT2 TOR yeast: 104

Results for CN1C(=O)c2ccc(C(=O)NCc3ccccn3)cc2C1=O ?
LAP4-GFP MLPCN: 103; MEP2-GFP yeast: 107; RPL19A TOR yeast: 104; AGP1-GFP MLPCN: 105; CIT2 TOR yeast: 109

What do the screens show for `CCn1c(SCC(=O)Nc2nnc(C)s2)nnc1C(C)NC(=O)c1ccccc1F` (centres undefined)?
LAP4-GFP MLPCN: 86; MEP2-GFP yeast: 225*[may fluoresce violet]; RPL19A TOR yeast: 59; AGP1-GFP MLPCN: inconclusive; CIT2 TOR yeast: inconclusive

Results for COC(=O)c1cc(S(=O)(=O)Nc2nn(C)c3cccc(F)c23)oc1C ?
LAP4-GFP MLPCN: 114; MEP2-GFP yeast: 104; RPL19A TOR yeast: 101; AGP1-GFP MLPCN: 109; CIT2 TOR yeast: 100

Results for COc1ccc(CNS(=O)(=O)c2ccc3c(c2)C(C)(C)C(=O)N3C)cc1 ?
LAP4-GFP MLPCN: 114; MEP2-GFP yeast: 823*[may fluoresce violet]; RPL19A TOR yeast: 57; AGP1-GFP MLPCN: 22; CIT2 TOR yeast: inconclusive

How did CN1CCc2c(sc3c2C(=O)NC(c2ccccc2)N3)C1 (centres undefined) do in these assays?
LAP4-GFP MLPCN: 96; MEP2-GFP yeast: 101; RPL19A TOR yeast: 99; AGP1-GFP MLPCN: 96; CIT2 TOR yeast: 94

Results for Cc1ccc(F)cc1CNC(=O)C1CCC(=O)N(CC2CCCCC2)C1 (centres undefined) ?
LAP4-GFP MLPCN: 88; MEP2-GFP yeast: 109; RPL19A TOR yeast: 105; AGP1-GFP MLPCN: 101; CIT2 TOR yeast: 112

What do the screens show for `COc1ccc(CNC(=O)C(CC(C)C)NC(=O)c2ccccc2C)cc1` (centres undefined)?
LAP4-GFP MLPCN: 74; MEP2-GFP yeast: 200*[may fluoresce violet]; RPL19A TOR yeast: 51; AGP1-GFP MLPCN: 18; CIT2 TOR yeast: inconclusive

What do the screens show for `COc1ccc(N2CCN(C(=O)Cn3c(=O)[nH]c4ccsc4c3=O)CC2)cc1`?
LAP4-GFP MLPCN: 97; MEP2-GFP yeast: 573*[may fluoresce violet]; RPL19A TOR yeast: 45*[may fluoresce violet]; AGP1-GFP MLPCN: inconclusive; CIT2 TOR yeast: inconclusive

What do the screens show for `Cc1ccc2nc(NCc3ccc(F)cc3)c3nncn3c2c1`?
LAP4-GFP MLPCN: 111; MEP2-GFP yeast: 152; RPL19A TOR yeast: 32*; AGP1-GFP MLPCN: 90; CIT2 TOR yeast: 92

How did O=C(NCc1cccs1)c1cc(-c2ccccc2)nc2ccccc12 do in these assays?
LAP4-GFP MLPCN: 73; MEP2-GFP yeast: 88; RPL19A TOR yeast: 101; AGP1-GFP MLPCN: 88; CIT2 TOR yeast: 83

Results for COc1cc(/C=N/Nc2nc(C)cc(=O)[nH]2)ccc1O ?
LAP4-GFP MLPCN: 109; MEP2-GFP yeast: 185*; RPL19A TOR yeast: 111; AGP1-GFP MLPCN: 98; CIT2 TOR yeast: 145

Results for Oc1c(C(c2cccs2)N2CCN(c3ccccc3)CC2)ccc2cccnc12 (centres undefined) ?
LAP4-GFP MLPCN: 209*; MEP2-GFP yeast: 95; RPL19A TOR yeast: 108; AGP1-GFP MLPCN: 87; CIT2 TOR yeast: 88

Results for CC1(C)CNC(=O)CC(C)(C)N1 ?
LAP4-GFP MLPCN: 89; MEP2-GFP yeast: 186*[may fluoresce violet]; RPL19A TOR yeast: 91; AGP1-GFP MLPCN: 13; CIT2 TOR yeast: inconclusive

What do the screens show for `CCCOc1ccc(C(=O)N2CCN(Cc3ccc4c(c3)OCO4)CC2)cc1`?
LAP4-GFP MLPCN: 98; MEP2-GFP yeast: 105; RPL19A TOR yeast: 99; AGP1-GFP MLPCN: 101; CIT2 TOR yeast: 104

What do the screens show for `NC(=O)c1ccccc1OCC(=O)c1ccc(Cl)cc1`?
LAP4-GFP MLPCN: 122; MEP2-GFP yeast: 195*; RPL19A TOR yeast: 102; AGP1-GFP MLPCN: 123; CIT2 TOR yeast: 124

What do the screens show for `COc1ccccc1N1CCN(C(=O)c2cc3c(=O)n4cccc(C)c4nc3s2)CC1`?
LAP4-GFP MLPCN: 75; MEP2-GFP yeast: 107; RPL19A TOR yeast: 94; AGP1-GFP MLPCN: 82; CIT2 TOR yeast: 76

Results for Cc1ccc(NC(=O)CC2SC(=O)N(c3ccccc3)C2=O)cc1 (centres undefined) ?
LAP4-GFP MLPCN: 153*; MEP2-GFP yeast: 93; RPL19A TOR yeast: 91; AGP1-GFP MLPCN: 88; CIT2 TOR yeast: 79

How did Cc1ccc(Nc2c(-c3ccccn3)nc3cc(C)ccn23)cc1 do in these assays?
LAP4-GFP MLPCN: 140; MEP2-GFP yeast: 97; RPL19A TOR yeast: 93; AGP1-GFP MLPCN: 75; CIT2 TOR yeast: 95

What do the screens show for `Cc1ccc(-c2cc(C(=O)NCC3CCCO3)c3ccccc3n2)cc1C` (centres undefined)?
LAP4-GFP MLPCN: 87; MEP2-GFP yeast: 259*[may fluoresce violet]; RPL19A TOR yeast: 43*[may fluoresce violet]; AGP1-GFP MLPCN: 16; CIT2 TOR yeast: inconclusive

Results for OC(CNCCCN1CCCCC1)COc1ccccc1 (centres undefined) ?
LAP4-GFP MLPCN: 92; MEP2-GFP yeast: 198*[may fluoresce violet]; AGP1-GFP MLPCN: 29; CIT2 TOR yeast: inconclusive

How did Cc1cc(C(=O)N2CCCC(N3CCN(c4cccc(Cl)c4)CC3)C2)nc(C)n1 (centres undefined) do in these assays?
LAP4-GFP MLPCN: inconclusive; MEP2-GFP yeast: inconclusive; RPL19A TOR yeast: 39*[may fluoresce violet]; AGP1-GFP MLPCN: inconclusive; CIT2 TOR yeast: inconclusive

How did CCc1ccc2c(c1)C1(C(=O)N2)N2CCCC2C(C(=O)c2ccc3ccccc3c2)C12C(=O)Nc1ccccc12 (centres undefined) do in these assays?
LAP4-GFP MLPCN: 102; MEP2-GFP yeast: 103; RPL19A TOR yeast: 100; AGP1-GFP MLPCN: 99; CIT2 TOR yeast: 92
